SMILES strings stand for the structures. Among all 5,500 compounds or so, about 2,000 (36%) were called active. Inconclusive results (about 18%) are left out. Some of the results follow. A number with no mark means an inactive call. Rule as the data show it: active = normalized growth mostly below about 0.91 (no sharp cut-off); inconclusive = no clear call, values can overlap the other calls; inactive = mostly above about 0.92.

A short description of the assay: chemical genetic growth profiling, strain panel (AID 1159580).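 Also: tested at 20 µM; growth read once vehicle control cultures reached saturation at 30 °C; 1 = growth at the plate median or of vehicle wells; lower values mean less growth of the strain.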 The settings on record: S. cerevisiae deletion strains, growth OD.
Where [1] appears, read: locus YHR030C, strain SLT2, hits give low values.
The mark [2] stands for this setting: locus YHR079C, strain IRE1, hits give low values.
The mark [3] stands for this setting: locus YJL095W, strain BCK1, hits give low values.
Where [4] appears, read: locus YJR066W, strain TOR1, hits give low values.
Setting [5] is: locus YLR113W, strain HOG1, hits give low values.
The mark [6] stands for this setting: locus YNL183C, strain NPR1, hits give low values.
The mark [7] stands for this setting: locus YOR231W, strain MKK1, hits give low values.
Where [8] appears, read: locus YPL256C, strain CLN2, hits give low values.
Where [9] appears, read: locus YAL040C, strain CLN3, hits give low values.
Setting [10] is: locus YER002W, strain NOP16, hits give low values.
[11] abbreviates: locus YNL175C, strain NOP13, hits give low values.
The mark [12] stands for this setting: locus YNL197C, strain WHI3, hits give low values.
Where [13] appears, read: locus YNL224C, strain SQS1, hits give low values.
The mark [14] stands for this setting: locus YOR083W, strain WHI5 (second series), hits give low values.

As for `C[N+](C)(C)C[C@H](O)CC(=O)[O-]`, the normalized growth under setting [1] is 0.972; the normalized growth under setting [2] was 0.984; the normalized growth under setting [3] is 1.02; the normalized growth under setting [4] is 0.923; the normalized growth under setting [5] was 1.01; the normalized growth under setting [6] is 0.923. The normalized growth is, setting by setting: under setting [7], 0.962; under setting [8], 0.961.
Take `NCCc1ccc(S(=O)(=O)F)cc1`: the normalized growth is, setting by setting: (locus YAL013W, strain DEP1, hits give low values) 1; under setting [9], 1.01; under setting [10], 1.02; (locus YMR263W, strain SAP30, hits give low values) 1; (locus YNL153C, strain GIM3, hits give low values) 1.03; under setting [11], 1. Also, the normalized growth was 1.04 under setting [12]; 1 under setting [13]; 1.01 (locus YNL322C, strain KRE1, hits give low values); 0.997 under setting [14]; 1.02 (locus YPL055C, strain LGE1, hits give low values); 1.01 (locus YPL241C, strain CIN2, hits give low values).
`CCCCCCCCCCCCCCCCC(C(=O)O)C(O)(CC(=O)O)C(=O)O` (stereo not given): the normalized growth by setting is: under setting [1], 0.501 (active); under setting [2], 0.804 (active); under setting [3], 0.581 (active); under setting [4], 0.566 (active); under setting [5], 0.48 (active); under setting [6], 0.648 (active). The normalized growth by setting is: under setting [7], 0.836 (active); under setting [8], 0.863.
For `CCCCCC(O)CCCC(=O)O` (stereo not given), the normalized growth under setting [9] was 1.02; the normalized growth (locus YCL061C, strain MRC1 (second series), hits give low values) was 1.01; the normalized growth (locus YDR363W, strain ESC2, hits give low values) was 1.01; the normalized growth under setting [10] is 1.03; the normalized growth (locus YJR075W, strain HOC1, hits give low values) is 1.02; the normalized growth under setting [11] is 1.02. Moreover, the normalized growth runs as follows: under setting [12], 1.05; under setting [13], 0.991; under setting [14], 1.06.
In the case of `CCCCCCCCCCCCCCC(C(=O)O)C(O)(CC(=O)OC)C(=O)O` (stereo not given), the normalized growth was 1.04 (locus YAL021C, strain ccr4, hits give low values); 0.997 (locus YAL026C, strain drs2, hits give low values); 1 (locus YAL030W, strain snc1, hits give low values); 0.97 (locus YBL061C, strain skt5, hits give low values); 0.955 (locus YBR009C, strain hhf1, hits give low values); 0.967 (locus YBR023C, strain chs3, hits give low values). The normalized growth was 0.999 (locus YBR171W, strain sec66, hits give low values); 0.986 (locus YBR231C, strain swc5, hits give low values); 0.988 (locus YBR279W, strain paf1, hits give low values); 1 (locus YCL011C, strain gbp2, hits give low values); 1.01 (locus YCL016C, strain dcc1, hits give low values); 0.986 (locus YCL061C, strain MRC1, hits give low values). The normalized growth by setting is: (locus YCL069W, strain vba3, hits give low values) 1.02; (locus YCR088W, strain abp1, hits give low values) 1.02; (locus YDL005C, strain med2, hits give low values) 0.987; (locus YDL040C, strain nat1, hits give low values) 0.985; (locus YDR001C, strain nth1, hits give low values) 1.02; (locus YDR069C, strain doa4, hits give low values) 1.07. Also, the normalized growth was 0.999 (locus YDR137W, strain rgp1, hits give low values); 0.996 (locus YDR159W, strain sac3, hits give low values); 1.03 (locus YDR195W, strain ref2); 0.994 (locus YDR297W, strain sur2, hits give low values); 1.01 (locus YDR334W, strain swr1, hits give low values); 0.977 (locus YDR335W, strain msn5, hits give low values). The normalized growth is, setting by setting: (locus YDR392W, strain spt3, hits give low values) 0.857; (locus YEL003W, strain gim4, hits give low values) 0.98; (locus YEL037C, strain rad23, hits give low values) 1; (locus YEL061C, strain CIN8 (second series), hits give low values) 1.01; (locus YER015W, strain faa2, hits give low values) 1; (locus YER016W, strain bim1, hits give low values) 1. Also, the normalized growth is, setting by setting: (locus YER111C, strain swi4, hits give low values) 0.964; (locus YER155C, strain BEM2 (second series), hits give low values) 0.981; (locus YFR010W, strain ubp6, hits give low values) 1.08; (locus YGL167C, strain pmr1, hits give low values) 0.981; (locus YGL173C, strain kem1, hits give low values) 0.958; (locus YGL227W, strain vid30, hits give low values) 1. For the same molecule, the normalized growth by setting is: (locus YGL240W, strain doc1, hits give low values) 0.987; (locus YGL253W, strain hxk2, hits give low values) 0.966; (locus YHR013C, strain ard1, hits give low values) 1.62 [resistant] (active); (locus YHR027C, strain rpn1, hits give low values) 0.994; under setting [1], 0.973; under setting [2], 1. Moreover, the normalized growth runs as follows: (locus YHR142W, strain chs7, hits give low values) 0.927; (locus YJL092W, strain hpr5, hits give low values) 1.01; (locus YJL095W, strain BCK1 (second series), hits give low values) 1; under setting [3], 0.952; (locus YJL115W, strain asf1, hits give low values) 0.976; (locus YJL129C, strain trk1, hits give low values) 0.869 (active). The normalized growth is 1.01 (locus YJL154C, strain vps35, hits give low values); 0.979 (locus YJL164C, strain tpk1, hits give low values); 0.976 (locus YJL166W, strain qcr8, hits give low values); 0.995 (locus YJL187C, strain SWE1, hits give low values); 0.898 under setting [4]; 0.99 (locus YKL160W, strain elf1, hits give low values). Also, the normalized growth by setting is: (locus YKR026C, strain gcn3, hits give low values) 0.999; (locus YKR091W, strain srl3, hits give low values) 1.01; (locus YLL001W, strain dnm1, hits give low values) 0.992; (locus YLL026W, hits give low values) 0.997; (locus YLL041C, strain sdh2, hits give low values) 1.01; (locus YLR027C, strain aat2, hits give low values) 0.969. For the same molecule, the normalized growth was 1.02 under setting [5]; 0.947 (locus YLR221C, strain rsa3, hits give low values); 1 (locus YLR258W, strain gsy2, hits give low values); 0.986 (locus YLR262C, strain YPT6 (second series), hits give low values); 0.996 (locus YLR320W, strain mms22, hits give low values); 1 (locus YLR342W, strain FKS1, hits give low values). Moreover, the normalized growth runs as follows: (locus YLR357W, strain rsc2, hits give low values) 0.926; (locus YLR370C, strain arc18, hits give low values) 1.01; (locus YLR384C, strain iki3, hits give low values) 1; (locus YML120C, strain ndi1, hits give low values) 1.02; (locus YMR058W, strain fet3, hits give low values) 0.9 (active); (locus YMR125W, strain sto1, hits give low values) 1.01. Also, the normalized growth reads like this: (locus YMR129W, hits give low values) 1.01; (locus YMR205C, strain PFK2, hits give low values) 1.04; (locus YMR231W, strain pep5, hits give low values) 0.941; (locus YNL071W, strain lat1, hits give low values) 1.02; under setting [6], 0.871; (locus YNL209W, strain ssb2, hits give low values) 1.01. Also, the normalized growth by setting is: (locus YNL248C, strain rpa49, hits give low values) 0.996; (locus YNL322C, strain KRE1 (second series), hits give low values) 1.02; (locus YNR049C, strain mso1, hits give low values) 0.999; (locus YOR001W, strain rrp6, hits give low values) 0.981; (locus YOR070C, strain gyp1, hits give low values) 0.985; (locus YOR080W, strain dia2, hits give low values) 0.994. Also, the normalized growth was 0.967 (locus YOR083W, strain WHI5, hits give low values); 0.982 (locus YOR106W, strain vam3, hits give low values); 1.02 under setting [7]; 1 (locus YOR265W, strain rbl2, hits give low values); 1.45 [resistant] (active) (locus YOR270C, strain vph1, hits give low values); 1.04 (locus YOR290C, strain snf2, hits give low values). The normalized growth reads like this: (locus YPL051W, strain arl3, hits give low values) 0.95; (locus YPL078C, strain atp4, hits give low values) 0.996; (locus YPL106C, strain sse1, hits give low values) 0.976; (locus YPL240C, strain hsp82, hits give low values) 1; under setting [8], 0.999.
In the case of `CCCCC[C@H](CC(=O)O)C(=O)O`, the normalized growth under setting [1] was 1.04; the normalized growth under setting [2] is 1.03; the normalized growth under setting [3] was 1.04; the normalized growth under setting [4] was 1.03; the normalized growth under setting [5] was 0.945; the normalized growth under setting [6] is 0.989. Besides, the normalized growth reads like this: under setting [7], 1.05; under setting [8], 1.02.

Values taken from PubChem BioAssay AID1159580 (chemical genetic matrix, 2015).
